Data as given in PubChem BioAssay (Tox21).
Inconclusive results are not listed. Active and inactive are the calls of the source. Unless noted, the call rests on the fitted dose curve; in most records, active means well fitted curve in the direction sought with a large enough effect in the repeat runs; inconclusive means weak or mixed curves; inactive means no such curve, though single readings can be large; an effect the other way counts as inactive or inconclusive.

Experiments:
[1] = qHTS assay to identify small molecule antagonists of the estrogen related receptor (ERR) signaling pathway - cell viability counter screen (AID 1224818); further: series mostly up to about 46 µM
In short: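 ERR cells, 2,000 per well, compound added after 6 h and incubated 17.5 h at 37 C. Viability read by CellTiter-Fluor fluorescence after a further 30 min at 37 C.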

[2] = qHTS assay to identify small molecule antagonists of the estrogen related receptor (ERR) signaling pathway (AID 1224819; further: nearly all actives have a fitted effect of over 50% in size; further: potency means the concentration at half of the fitted maximal effect)
In short: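 ERR reporter cell line (NTP) plated at 2,000 cells/well, settled 6 h at 37C/5% CO2, then exposed to LOPAC compounds for 18 h at 37C. One-Glo luciferase luminescence read after 30 min at room temperature.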

[3] = qHTS assay to identify small molecule agonists of the estrogen related receptor (ERR) signaling pathway (AID 1224820); further: potency means the concentration at half of the fitted maximal effect
In short: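 Quantitative HTS of the LOPAC library used NTP ERR reporter cells treated 18 h at 37 C. Signal is luminescence after One-Glo addition and a 30 min room-temperature incubation.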

[4] = qHTS assay to identify small molecule agonists of the estrogen related receptor signaling pathway with the pleiotropic PPARgamma coactivator (PGC) (AID 1224823); further: potency means the concentration at half of the fitted maximal effect
In short: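 Cell-based luciferase assay in the NTP-supplied PGC/ERR line, 2,000 cells/well; 18 h compound exposure at 37 C, luminescence after One-Glo.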

[5] = qHTS assay to identify small molecule antagonists of the estrogen related receptor signaling pathway with the pleiotropic PPARgamma coactivator (PGC) cell viability counter screen (AID 1224822; further: series mostly up to about 46 µM)
In short: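 PGC/ERR cells rested 6 h, then compound-treated 17.5 h at 37 C. CellTiter-Fluor added for 30 min at 37 C, viability measured by fluorescence intensity.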

[6] = test system: estrogen-related receptor alpha (ERRalpha) with PGC-1alpha coactivator, human; experiment: qHTS assay to identify small molecule antagonists of the estrogen related receptor signaling pathway with the pleiotropic PPARgamma coactivator (PGC) (AID 1224821; calls by dose curve; further: nearly all actives have a fitted effect of over 50% in size; further: potency means the concentration at half of the fitted maximal effect)
In short: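 Quantitative HTS for antagonism: PGC/ERR cells received compounds after 6 h attachment and were incubated 18 h at 37 C, with luminescence (One-Glo) as the endpoint.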

[7] = molecular target: Luciferin 4-monooxygenase (Photinus pyralis) (UniProt P08659); experiment: qHTS assay to identify small molecule inhibitors of firefly luciferase (AID 1224835); further: potency means the concentration at half of the fitted maximal effect; nearly all actives have a fitted effect of over 25% in size
In short: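 Biochemical qHTS: compounds run as interplate titrations against purified firefly enzyme, with D-luciferin and ATP each at its KM concentration. Light output recorded by CCD imaging.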

[8] = qHTS assay to identify small molecule agonists of the constitutive androstane receptor (CAR) signaling pathway - cell viability counter screen (AID 1224836); further: series mostly up to about 92 µM; nearly all actives have a fitted effect of over 45% in size
In short: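 Using CellTiter-Fluor, viability of HepG2 cells harbouring hCAR and CYP2B6-2.2kb was measured following 23 h incubation with a 15-concentration compound series plus PK11195 (0.75 uM final).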

[9] = qHTS assay to identify small molecule antagonists of the constitutive androstane receptor (CAR) signaling pathway - cell viability counter screen (AID 1224837); further: series mostly up to about 92 µM; nearly all actives have a fitted effect of over 45% in size
In short: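 HepG2 cells stably carrying hCAR and CYP2B6-2.2kb reporter, stimulated with 50 nM CITCO and compounds at 15 concentrations for 23 h at 37 C. Viability measured by CellTiter-Fluor fluorescence.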

[10] = molecular target: Nuclear receptor subfamily 1 group I member 3 (Homo sapiens) (UniProt Q14994); experiment: qHTS assay to identify small molecule antagonists of the constitutive androstane receptor (CAR) signaling pathway (AID 1224838); further: nearly all actives have a fitted effect of over 40% in size
In short: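 HepG2 cells stably carrying hCAR and a CYP2B6-2.2kb luciferase reporter, seeded 4 hrs before compound (15 concentrations). Stimulated with 50 nM CITCO for 24 hr at 37 C. ONE-Glo luminescence read after 30 min at room temperature.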

[11] = molecular target: Nuclear receptor subfamily 1 group I member 3 (Homo sapiens) (UniProt Q14994); experiment: qHTS assay to identify small molecule agonists of the constitutive androstane receptor (CAR) signaling pathway (AID 1224839); further: potency means the concentration at half of the fitted maximal effect; nearly all actives have a fitted effect of over 15% in size
In short: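 Double-stable HepG2 cells (hCAR, CYP2B6-2.2kb) seeded 4 h before compound addition. Exposure 24 h with 0.75 uM PK11195 final. Luciferase detected by ONE-Glo.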

[12] = qHTS assay to identify small molecule antagonists of the estrogen related receptor signaling pathway with the pleiotropic PPARgamma coactivator (PGC) from Tox21 10K library - cell viability counter screen (AID 1224840; active means well fitted cell-killing curve with a large enough effect in the repeat runs, not every such curve was filed as active; further: nearly all actives have a fitted effect of over 40% in size)
In short: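 PGC/ERR cells (2,000/well) plated 6 h, then compound-treated for 17.5 h at 37 C. Viability measured by CellTiter-Fluor fluorescence after 30 min at 37 C, multiplexed with the pathway assay.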

[13] = qHTS assay to identify small molecule antagonists of the estrogen related receptor signaling pathway with the pleiotropic PPARgamma coactivator (PGC) from Tox21 10K library (AID 1224841; call rule not given here; further: series mostly up to about 92 µM; actives are mostly falling curves and most rising ones were filed inactive; nearly all actives have a fitted effect of over 50% in size)
In short: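 PGC/ERR cell line, 2,000 cells/well, pre-incubated 6 hours at 37 C, then exposed to compounds for 18 hours at 37 C; luciferase read with One-Glo luminescence after 30 min at room temperature.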

[14] = qHTS assay to identify small molecule agonists of the estrogen related receptor signaling pathway with the pleiotropic PPARgamma coactivator (PGC) from Tox21 10K library (AID 1224842); further: potency means the concentration at half of the fitted maximal effect; nearly all actives have a fitted effect of over 15% in size
In short: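 PGC/ERR reporter cell line, 2,000 cells per well, incubated 6 h at 37 C before 23 nL compound in DMSO was added. After 18 h at 37 C, One-Glo luminescence read following 30 min at room temperature.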

[15] = molecular target: Thyrotropin receptor (Homo sapiens) (UniProt P16473); experiment: qHTS assay to identify small molecule agonists of the thyroid stimulating hormone receptor (TSHR) signaling pathway (AID 1224843; calls by dose curve; further: nearly all actives have a fitted effect of over 45% in size)
In short: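 Steps: seed 800 TSHR-HEK293 cells per well; add test compound and hold 30 min at ambient temperature; dispense cAMP-d2 then anti-cAMP cryptate; incubate 1 h at ambient; measure fluorescence intensity.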

[16] = qHTS assay to identify small molecule agonists of the hypoxia (HIF-1) signaling pathway - cell viability counter screen (AID 1224844; calls by dose curve; further: nearly all actives have a fitted effect of over 50% in size)
In short: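 HRE-bla ME-180 cells, 2,000/well in 0.5% dialyzed FBS medium, treated 17 h at 37C with compounds. Viability read in the same wells as the bla reporter, by CellTiter-Glo luminescence after 30 min at room temperature.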

[17] = qHTS assay to identify small molecule agonists of H2AX - cell viability counter screen (AID 1224847; calls by dose curve; further: top concentration of the series differs between compounds; nearly all actives have a fitted effect of over 30% in size)
In short: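 Quantitative HTS viability measurement: CHO-K1 wild-type cells in serum (10% FBS) medium, short 3 hr drug exposure at 37C with 0.76% DMSO, CellTiter-Glo luminescent detection.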

Measured: Potency

Sequence of Nuclear receptor subfamily 1 group I member 3 (Homo sapiens) (Q14994 whole entry, looked up): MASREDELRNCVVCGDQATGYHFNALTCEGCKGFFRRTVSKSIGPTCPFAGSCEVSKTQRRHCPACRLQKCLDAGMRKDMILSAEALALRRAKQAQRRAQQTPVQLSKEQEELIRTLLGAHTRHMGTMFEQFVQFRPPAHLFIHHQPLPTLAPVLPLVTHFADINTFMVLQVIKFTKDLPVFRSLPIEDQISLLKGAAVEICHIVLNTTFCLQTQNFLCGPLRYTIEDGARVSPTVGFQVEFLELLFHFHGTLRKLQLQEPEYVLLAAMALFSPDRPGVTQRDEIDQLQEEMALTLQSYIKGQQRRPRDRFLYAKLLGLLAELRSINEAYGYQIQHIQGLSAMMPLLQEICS
Sequence of Luciferin 4-monooxygenase (Photinus pyralis) (P08659 whole entry, looked up): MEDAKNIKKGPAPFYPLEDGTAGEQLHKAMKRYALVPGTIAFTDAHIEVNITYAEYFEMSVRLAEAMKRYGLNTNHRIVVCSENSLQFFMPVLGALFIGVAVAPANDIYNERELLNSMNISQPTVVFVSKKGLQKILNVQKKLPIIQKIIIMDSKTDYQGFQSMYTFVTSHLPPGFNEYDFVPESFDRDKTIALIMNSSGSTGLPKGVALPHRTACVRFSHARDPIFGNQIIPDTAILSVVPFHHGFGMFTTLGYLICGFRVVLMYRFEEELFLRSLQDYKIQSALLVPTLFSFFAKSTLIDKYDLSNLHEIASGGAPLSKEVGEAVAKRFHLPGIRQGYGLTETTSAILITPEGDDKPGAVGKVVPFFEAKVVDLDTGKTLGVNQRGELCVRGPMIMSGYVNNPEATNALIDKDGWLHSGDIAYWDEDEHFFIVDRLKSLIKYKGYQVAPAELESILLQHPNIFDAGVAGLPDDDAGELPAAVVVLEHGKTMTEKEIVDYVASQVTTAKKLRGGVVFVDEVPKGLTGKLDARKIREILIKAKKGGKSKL
Sequence of Thyrotropin receptor (Homo sapiens) (P16473 whole entry, looked up): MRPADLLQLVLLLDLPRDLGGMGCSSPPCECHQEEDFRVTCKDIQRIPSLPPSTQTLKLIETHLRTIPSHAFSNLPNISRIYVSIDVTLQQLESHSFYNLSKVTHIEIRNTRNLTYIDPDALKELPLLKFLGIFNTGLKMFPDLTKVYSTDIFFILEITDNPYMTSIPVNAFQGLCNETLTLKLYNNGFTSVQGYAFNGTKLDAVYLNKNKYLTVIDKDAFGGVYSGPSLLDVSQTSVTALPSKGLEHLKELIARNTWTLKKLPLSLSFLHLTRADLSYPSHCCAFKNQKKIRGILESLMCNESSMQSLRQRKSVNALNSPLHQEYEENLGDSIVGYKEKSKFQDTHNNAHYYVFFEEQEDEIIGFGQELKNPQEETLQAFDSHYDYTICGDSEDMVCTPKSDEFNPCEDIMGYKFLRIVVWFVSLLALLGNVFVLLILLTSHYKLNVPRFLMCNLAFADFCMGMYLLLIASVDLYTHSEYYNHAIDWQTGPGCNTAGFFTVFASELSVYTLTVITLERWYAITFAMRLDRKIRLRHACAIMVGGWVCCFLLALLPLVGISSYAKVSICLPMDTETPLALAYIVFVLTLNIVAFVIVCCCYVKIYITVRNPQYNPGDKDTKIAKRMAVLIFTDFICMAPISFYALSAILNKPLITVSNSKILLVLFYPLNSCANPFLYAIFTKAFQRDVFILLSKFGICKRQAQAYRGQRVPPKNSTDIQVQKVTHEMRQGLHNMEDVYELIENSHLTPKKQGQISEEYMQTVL

CCCC[C@@]1(C2CCCC2)Cc2cc(OCC(=O)O)c(Cl)c(Cl)c2C1=O
active: [2] 11.4 µM
inactive: [1] | [3] | [4]

C[C@@H](NCCc1ccc(O)cc1)[C@@H](O)c1ccc(O)cc1
inactive: [1] | [2] | [3] | [5] | [4]

CC[C@H](NC(=O)c1c(C)c(-c2ccccc2)nc2ccccc12)c1ccccc1
active: [2] 22 µM
inactive: [1] | [3] | [4]

Cn1cc(C2=C(c3ccc(Cl)cc3Cl)C(=O)NC2=O)c2ccccc21
active: [2] 21.1 µM
inactive: [1] | [3] | [5] | [4]

COc1ccc2c(c1)c(CC(=O)O)c(C)n2C(=O)c1ccccc1
inactive: [1] | [2] | [3] | [5] | [4]

O=C1NC(=O)/C(=C/c2ccc3nccnc3c2)S1
inactive: [1] | [2] | [3] | [5] | [4]

Cc1ccc([N+](=O)[O-])cc1S(=O)(=O)N(C)C
inactive: [1] | [2] | [6] | [5] | [4]

O=C(O)CCc1ccc(NCc2cccc(Oc3ccccc3)c2)cc1
inactive: [1] | [2] | [3] | [5] | [4]

CCC(NC(C)C)C(O)c1ccc(O)c(O)c1 (configuration not stated)
inactive: [1] | [2] | [3] | [5] | [4]

Cc1cccc(/C=C/c2ccccc2)n1
active: [3] 13.3 µM | [4] 13.9 µM
inactive: [1] | [2] | [5]

O=Nc1ccc2oc(=O)ccc2c1
inactive: [1] | [2] | [6] | [5]

CCc1cncnc1N1CCN(Cc2nc3ccc(C(F)(F)F)cc3[nH]2)CC1
active: [2] 6.94 µM
inactive: [1] | [3] | [5] | [4]

O=C1NC(=O)C(c2ccccc2[N+](=O)[O-])=C1Nc1ccc(O)c(Cl)c1
inactive: [1] | [2] | [3] | [5] | [4]

CC(=O)O[C@H]1Cc2ccccc2N(C(N)=O)c2ccccc21
inactive: [1] | [2] | [6] | [5] | [4]

Oc1ccc2ccccc2c1SSc1c(O)ccc2ccccc12
active: [2] 20.3 µM
inactive: [1] | [3] | [4]

Cn1c(=O)c2[nH]c(-c3ccc(S(=O)(=O)O)cc3)nc2n(C)c1=O
inactive: [1] | [2] | [3] | [5] | [4]

Nc1nc2c(nc(Br)n2C2OC3COP(=O)(O)O[C@@H]3C2O)c(=O)[nH]1 (some centres not stated)
inactive: [1] | [2] | [3] | [5] | [4]

CN1C2CCC1CC(OC(c1ccccc1)c1ccccc1)C2 (configuration not stated)
inactive: [1] | [2] | [3] | [4]

N[C@@H](Cc1cnc[nH]1)C(=O)O
inactive: [1] | [2] | [3] | [5] | [4]

CC1=C(C(=O)O)N2C(=O)[C@@H](NC(=O)C(N)c3ccccc3)[C@H]2SC1 (some centres not stated)
inactive: [1] | [2] | [3] | [5] | [4]

C[C@H](O)C(=O)C1=Nc2c(nc(N)[nH]c2=O)NC1
inactive: [1] | [2] | [3] | [5] | [4]

Cc1cc(N)c2ccccc2[n+]1CCCCCCCCCC[n+]1c(C)cc(N)c2ccccc21
active: [2] 0.722 µM
inactive: [1] | [3] | [5] | [4]

Oc1ccc(C2CNCc3sccc32)cc1O (configuration not stated)
inactive: [1] | [2] | [3] | [4]

Cc1ccc2c(c1)C(N1CCN(C)CC1)=Nc1cccnc1N2
inactive: [1] | [2] | [6] | [5]

Oc1ccc(-c2nc(-c3ccc(F)cc3)c(-c3ccncc3)[nH]2)cc1
inactive: [1] | [3] | [4]
active: [2] 11.4 µM

CCCn1c(=O)c2[nH]c(C3CCCC3)nc2n(CCC)c1=O
inactive: [1] | [2] | [6] | [5] | [4]

C=CCNc1ncnc2ccc(Br)cc12
inactive: [1] | [5] | [4]
active: [2] 9.44 µM | [6] 10.2 µM

Oc1cc(O)cc(/C=C/c2ccc(O)c(O)c2)c1
inactive: [1] | [2] | [5]
active: [4] 18.1 µM

COc1cc(C(O)C(=O)O)ccc1O (configuration not stated)
inactive: [1] | [2] | [6] | [5] | [4]

CCCOC(=O)c1ccc(O)cc1
active: [7] 89.4 µM | [11] 54.5 µM | [14] 10.9 µM
not listed: [3]
inactive: all other assays above
